Most compounds without a hit are left out; they make up all but 3.3% or so of the library.
SARS PLP yeast = inhibitors of SARS-CoV papain-like protease in yeast | S. cerevisiae expressing SARS-CoV PLpro, growth rescue | Potency, µM (titrated, usually from 32.9 µM), for the others: at the highest dose activity, positive = growth rescue, most hits filed as activators | 330,000 compounds, 0.19% hits | AID 485353; calls by dose curve; further: 0% is about no effect; nearly all actives have a fitted effect of over 55% in size
AmpC no deterg = blocks E. coli AmpC beta-lactamase in detergent-free assay. P00811. AmpC nitrocefin hydrolysis, absorbance 480 nm, 0.0001% Triton. Potency, µM (top dose mostly 57.1 µM), inactives show at the top dose activity change, negative = inhibition, usual class: inhibitors. 330,000 compounds, 0.52% hits. AID 485341;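 further: plate controls were no compound for no effect and no enzyme for full effect; nearly all actives have a fitted effect of over 20% in size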
Target sequence (P00811 whole entry, looked up): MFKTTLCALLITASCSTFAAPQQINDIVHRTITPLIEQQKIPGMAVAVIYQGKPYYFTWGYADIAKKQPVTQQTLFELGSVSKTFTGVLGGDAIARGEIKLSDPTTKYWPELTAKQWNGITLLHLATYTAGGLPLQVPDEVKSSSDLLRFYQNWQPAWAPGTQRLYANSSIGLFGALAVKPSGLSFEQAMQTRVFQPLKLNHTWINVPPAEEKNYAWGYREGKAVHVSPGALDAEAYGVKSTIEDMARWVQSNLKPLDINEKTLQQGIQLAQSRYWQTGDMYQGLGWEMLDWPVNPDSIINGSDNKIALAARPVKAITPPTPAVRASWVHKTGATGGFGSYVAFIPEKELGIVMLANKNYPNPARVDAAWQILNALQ
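20 mM phosphate pH 7.0 + 0.01% (detergent screen) or 0.0001% Triton X-100; 5.3 nM AmpC reagent; cpd preinc 15 min RT; nitrocefin (800 uM stock) to start; A480 q20 s × 4 min; Activity was normalised to no-enzyme and no-compound control wells.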
Sm TGR inh = blocks Schistosoma mansoni thioredoxin glutathione reductase; Q962Y6; purified TGR, DTNB reduction, TNB absorbance 405 nm; Potency, µM (top dose mostly 114 µM), for the others: at the highest dose activity change, negative = inhibition, hits mostly inhibitors; 360,000 compounds, 3% hits; AID 485364; further: on the % scale 0 is the no-effect control and ±100 the full control effect; nearly all actives have a fitted effect of over 60% in size
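Kinetic colorimetric format: TGR-catalysed, NADPH-driven DTNB reduction monitored via TNB absorbance. Enzyme dispensed at 20 nM; compound exposure 15 min at room temperature before reaction start.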
AmpC detergent = AmpC beta-lactamase inhibition with detergent present; 370,000 compounds, 0.041% hits; AmpC hydrolysis of nitrocefin, absorbance 480 nm, 0.01% Triton; Potency, µM (highest dose often 114 µM), for inactives: at the top dose activity change, negative = inhibition, usual class: inhibitors; P00811;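 further: 0% = no-compound wells and -100% = no-enzyme wells; nearly all actives have a fitted effect of over 25% in size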
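20 mM phosphate pH 7.0 + 0.01% (detergent screen) or 0.0001% Triton X-100; 5.3 nM AmpC reagent; cpd preinc 15 min RT; nitrocefin (800 uM stock) to start; A480 q20 s × 4 min; Activity was normalised to no-enzyme and no-compound control wells.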
RE007 growth inh = less growth of the S. pombe RE007 Vpr strain; S. pombe RE007 Vpr strain, BacTiter-Glo ATP luminescence, 24 h; Potency, µM (titrated, usually from 92.2 µM), for inactives: top-dose activity change, negative = less growth, most hits filed as inhibitors; 360,000 compounds, 0.21% hits; AID 651644; active means well fitted falling curve with a large enough effect; inconclusive means small, poorly fitted or top-dose-only effect; inactive means no such curve, though single readings can be large or run the other way; further: on the % scale 0 is the no-effect control and ±100 the full control effect; nearly all actives have a fitted effect of over 50% in size
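Fission yeast RE007 carrying one integrated HIV-1 vpr copy, seeded at OD 0.01 in PMG+AL medium with 23 nL pinned compound. Grown 24 h at 30 degrees; viability read by BacTiter-Glo luminescence after 5 min.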
TbPYK inhibitor = inhibitors of Trypanosoma brucei pyruvate kinase; Q57TT1; TbPYK enzyme, Kinase-Glo Plus ATP luminescence, 45 min; Potency, µM (top dose mostly 76.8 µM), for inactives: at the top dose activity, negative = inhibition, actives largely listed as inhibitors; 410,000 compounds, 0.12% hits; further: on the % scale 0 is the no-effect control and ±100 the full control effect; nearly all actives have a fitted effect of over 50% in size
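TbPYK + substrate in 50 mM TEA pH 7.2, 100 mM KCl, 10 mM MgCl2, 0.05% BSA, 0.01% Tween-20; cpd pinned; ADP 130 uM final; 45 min RT; Kinase-Glo Plus 10 min; luminescence endpoint.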
An asterisk follows results filed as active; ? = inconclusive; · = no result given; ! = not active in a repeat; [ ] = another dose, or the depositor's remark. Unless noted, the call rests on the fitted dose curve; in most records, active means well fitted curve in the direction sought with a large enough effect; inconclusive means small, poorly fitted or top-dose-only effect, or another doubt; inactive means no such curve, though single readings can be large; an effect the other way counts as inactive or inconclusive. Potency means the concentration at half of the fitted maximal effect.

SMILES	SARS PLP yeast	AmpC no deterg	Sm TGR inh	AmpC detergent	RE007 growth inh	TbPYK inhibitor
Cc1sc2nc(CN3CCCCC3)nc(Cl)c2c1C	-6%	-4%	50µM*	10%	-2%	16%
COc1ccc(Cl)cc1C(=O)NNC(=O)c1[nH]c(C)c(C(C)=O)c1C	14%	10µM*	·	·	-3%	-4%
CS(=O)(=O)c1cccc(C(=O)Nc2cccc(-c3nc4ccccc4[nH]3)c2)c1	-10%	18µM*	-28%	-9%	-25%	-11%
COC(=O)c1c(N2C(=O)CC(Sc3ccccc3C(=O)O)C2=O)sc(C)c1C (stereo not given)	-6%	6%	4.5µM*	5%	-13%	-3%
CSc1cccc(NC(=O)c2c(Cl)cnn2C)c1	·	·	-6%	2%	-30%	1%
Cc1ccc(Cl)cc1NC(=O)c1sc2nc(-c3ccccc3)cn2c1C	·	·	5%	9%	·	-4%
COc1ccc(/C=C/C(=O)c2ccc([N+](=O)[O-])o2)cc1OC	3%	1%	6.3µM*	-15%	0%	-4%
Nc1ccc2c(c1)C(=O)c1ccccc1-2	·	·	·	·	-10%	-3%
COc1ccc(-c2ccc(CCC(=O)O)n2CC2CCCO2)cc1 (stereo not given)	1%	-3%	35µM*	-5%	-10%	1%
COCCCNC(=O)Nc1cc(C(=O)NCc2ccc(OC)cc2)ccc1N1CCCC1	·	·	-14%	3%	·	0%
Cc1coc(=N)n1CC(=O)c1ccc(Cl)cc1	-1%	-2%	40µM*	3%	-6%	6%
COc1ccc(C(=O)NCCNC(=O)c2cnccn2)cc1OC	14%	-2%	7%	1%	6%	0%
C=CCOc1ccc(/C(O)=C2\C(=O)C(=O)N(CCN(C)C)C2c2cccs2)cc1 (stereo not given)	-7%	-17%	?	3%	9%	-5%
O=c1c(-c2ccccc2)nc2cnc(N3CCNCC3)nc2n1Cc1cccs1	·	·	·	·	·	-3%
Cc1ccc(/C=C2/C(=O)c3ccc(C(=O)O)cc3C2=O)o1	1%	-13%	5µM*	2%	8%	?
Cc1oc(-c2cccs2)nc1CS(=O)CC(=O)NCCCOC(C)C (stereo not given)	-9%	1%	14µM*	-11%	11%	1%
CCc1cccc2c(C(=O)COC(=O)c3ccc(O)cc3)c[nH]c12	3%	28µM*	-10%	-11%	10%	2%
CCOC(=O)c1ccc(-n2c(CN3CCC(O)CC3)nc3ccc([N+](=O)[O-])cc3c2=O)cc1	1%	-31%	13µM*	2%	-10%	4%
N#Cc1c(-c2ccc(F)cc2)cc(-c2cccnc2)nc1N	-1%	-9%	-3%	?	13%	0%
Cc1ccc(-n2c(SCC(=O)NCc3ccco3)nc3nc4c(cc3c2=O)COC(C)(C)C4)cc1	12%	72%	22µM*	-13%	3%	-9%
CNC[C@@H]1CC[C@@H](N)[C@@H](O[C@H]2[C@H](O)[C@@H](O[C@H]3OC[C@](C)(O)[C@H](NC)[C@H]3O)[C@H](N)C[C@@H]2N)O1	·	·	·	·	·	0%
Cc1ccc(C)c(NC(=O)C(Sc2nc3ccccc3c(=O)n2CC(C)C)c2ccccc2)c1 (stereo not given)	1%	-19%	2%	?	1%	-1%
O=C(O)c1cc(-c2ccc(-c3ccc(F)cc3)o2)nc2ccccc12	-2%	-20%	13µM*	-8%	-13%	?
CCCCNc1ccc(C(=O)OCCN(CC)CC)cc1	·	·	·	·	·	4%
S=C(NCCc1ccccc1)Nc1nccs1	1%	-30%	2.2µM*	-2%	-3%	-15%
SMILES	SARS PLP yeast	AmpC no deterg	Sm TGR inh	AmpC detergent	RE007 growth inh	TbPYK inhibitor
CC(C)(C)c1ccc(NNC(=O)C2CCC2)cc1	0%	-13%	45µM*	6%	3%	0%
CC(=O)NC(c1ccccc1)c1cc(Cl)c2cccnc2c1O (stereo not given)	?	-7%	-23%	-6%	-2%	-7%
O=C1CCC/C(=N\NC(=O)c2ccc(NS(=O)(=O)c3ccc(Br)cc3)cc2)C1	7%	28µM*	-21%	-7%	32%	-1%
CC(C)CCn1c(SCC(=O)Nc2ccccc2C(F)(F)F)nc2nccnc2c1=O	3%	60%	22µM*	-1%	8%	-11%
CCCC1=Nc2cc(C(=O)NCc3ccccc3)ccc2Sc2ccccc21	·	·	-1%	16%	·	-1%
CCOc1ccccc1C1C(C(N)=O)=C(C)Nc2nc(-c3cccc(C)c3)nn21 (stereo not given)	-20%	193%	40µM*	-2%	-8%	4%
CNS(=O)(=O)c1cn(CC(=O)N2CCN(c3ccc(Cl)cc3)CC2)cc1S(=O)(=O)NC	·	·	5%	25%	·	-10%[15.4 µM]
CCCCn1c(N)c(N(CCOC)C(=O)CSCc2c(C)noc2C)c(=O)[nH]c1=O	8%	10%	79µM*	0%	-22%	0%
CC(=O)Nc1ccc2c(c1)CCc1ccccc1-2	-5%	3%	-14%	-6%	-18%	0%
COc1ccc(CNC(=O)Cc2coc3ccc(C)cc23)cc1	·	·	-1%	-2%	·	0%
CCOC(=O)C1=C(CS(=O)(=O)c2c(C)cc(C)cc2C)NC(=O)NC1c1cccc(OC)c1 (stereo not given)	·	·	5%	19%	·	-3%
O=C(O)CCCNc1cc(N2CCN(C(=O)c3ccco3)CC2)c2noc3c2c1C(=O)c1ccccc1-3	-14%	47%	6.3µM*	1%	-6%	-4%
O=c1c2[nH]c3ccc(F)cc3c2ncn1CCN1CCOCC1	-1%	-8%	6%	?	-3%	5%
CCOc1ccccc1CNC(=O)C1CCN(S(=O)(=O)c2c(C)noc2/C=C/c2ccc(C)cc2)CC1	·	·	-2%	0%	·	4%
Fc1cccc(NC(=S)NC2CCCCCCC2)c1	-14%	13µM*	-5%	3%	8%	2%
S=c1nccc(-c2ccc3c(c2)CCO3)[nH]1	1%	-21%	35µM*	7%	-2%	-17%
CCC(=O)N1CCN(CCN=CC2=C(O)CC(C)(C)CC2=O)CC1	1%	-3%	45µM*	0%	4%	-8%
C=CCn1c(CSc2nc3ccccc3s2)n[nH]c1=S	-10%	-37%	4%	-10%	5%	4.5µM*
CCN(CC)c1ccc(/C=N/NC(=O)c2ccco2)c(O)c1	-7%	-41%	8%	-10%	?	1%

Screening data deposited in PubChem by National Center for Advancing Translational Sciences (NCATS).
